Assay results taken from PubChem BioAssay (NCATS).
Records with an inconclusive call do not appear. Activity calls are given as the source filed them. Calls come from the whole dose curve; as a rule, active = well fitted activation curve with a large enough effect in the signal ratio, with a control signal flat (not every such curve was filed as active); inconclusive = small, poorly fitted or top-dose-only effect, or effect the other way, or a change in a side signal; inactive = flat fitted curve, though single readings scatter; the % refers to the signal ratio.

Test: qHTS Assay for Identification of Small Molecule Agonists for Hypoxia Response Element Signaling Pathway (AID 914); for activation: % of control where 0% means no effect
Details: ME-180 (cervical carcinoma) HRE-bla reporter, beta-lactamase ratio, CoCl2, 17 h; activation: stronger effect = higher value
Text: NIH Molecular Libraries Screening Centers Network [MLSCN]
NIH Chemical Genomics Center [NCGC]
Hypoxia-inducible factor-1 (HIF-1) is the major hypoxia-regulated transcription factor that controls cellular responses to low oxygen concentration. HIF-1 is composed of two subunits: hypoxia responsive HIF-1 alpha and constitutively expressed HIF-1 beta, which is also known as aryl hydrocarbon receptor nuclear translocator. During hypoxic conditions, HIF-1 alpha heterodimerizes with HIF-1 beta and translocates into the nucleus where the HIF-1 complex binds to the hypoxia-response element (HRE) and activates expression of target genes such as VEGF (vascular endothelial growth factor). HIF-1 alpha protein levels are elevated in many solid tumors, including those of the cervix and brain. Within tumors, cells that are the greatest distance from blood vessels and therefore the most hypoxic express the highest levels of HIF-1 alpha. Therapeutic blockade of the HIF-1 signaling pathway in cancer cells therefore provides an attractive strategy for development of anticancer drugs.
Using a beta-lactamase reporter-gene under control of the hypoxia response element, a cell-based assay [CellSensor(TM) HRE-bla ME-180 developed by Invitrogen Corp.] was used to measure hypoxia-induced signaling. Library compounds were measured for their ability to positively modulate the action of EC50 CoCl2 on reporter gene activity. Compounds were screened in a titration series in 1536-well format. Positive modulators were identified based on the AC50 values derived from the screening data.
NCGC Assay Protocol Summary:
2500 cells/5uL in Opti-MEM medium containing 0.5% dialyzed FBS, 0.1 mM NEAA, 1 mM sodium pyruvate and 10 mM HEPES was dispensed into 1536-well plates and cells were cultured at 37 degrees Celsius overnight. Next day 23 nL of compounds or DMSO were delivered to each well using a pin tool, and 1uL of EC50 level of CoCl2, or EC100 level of CoCl2, or assay medium was added. And then the plates were incubated at 37 degrees Celsius for 17 hours. 1 uL of CCF4-dye mixture was added to each well. After incubated at room temperature for 2.5 hours the plates were measured on an EnVision plate reader at Excitation 405nm, Emission1=460nm and Emission 2=530nm. The %Activity was determined from the ratio of 460nm/530nm.
Potency is the fitted concentration of half-maximal effect.

Compound	activation	Potency
Cc1ccccc1-c1nc(N2CCOCC2)c2ccccc2n1	11% (inactive)	–
COc1ccc(Oc2ncc3nc(-c4cccs4)c(=O)n(C)c3n2)cc1	–	3160 nM (active)
COc1ccc(-c2nc3cnc(Oc4ccccc4)nc3n(Cc3cccs3)c2=O)cc1	–	2510 nM (active)
N#Cc1ccc(CN2CCCC3(CCN(C(=O)c4cnccn4)CC3)C2)cc1	-10.7% (inactive)	–
COC(=O)N1CCC2(CCCN(Cc3ccccc3)C2)CC1	3.12% (inactive)	–
COc1ccc(-c2nc3cnc(N(C)C)nc3n(CCc3ccccc3)c2=O)cc1	–	794 nM (active)
CCNc1ncc2nc(-c3ccc(F)cc3)c(=O)n(Cc3ccc(F)cc3)c2n1	–	1580 nM (active)
O=C(c1cnccn1)N1CCC2(CC1)CN(Cc1ccccc1)C2	6.71% (inactive)	–
CN(C)c1ncc2nc(-c3ccc(F)cc3)c(=O)n(CCc3ccccc3)c2n1	–	1000 nM (active)
COc1ccc(C(=O)N2CCC3(CC2)CCN(c2ccccc2)CC3)cc1	-13.6% (inactive)	–
O=C(c1ccco1)N1CCC2(CCN(Cc3cc(C(F)(F)F)cc(C(F)(F)F)c3)CC2)CC1	-7.14% (inactive)	–
COc1cccc(-c2nc(NCc3cnc(C)cn3)c3ccccc3n2)c1	6.27% (inactive)	–
COCC(=O)N1CCC2(CC1)CCN(C(=O)NC(C)C)CC2	-5.43% (inactive)	–
CCNc1ncc2nc(-c3ccccc3)c(=O)n(Cc3cccc(OC)c3)c2n1	–	3160 nM (active)
COc1ccc(Oc2ncc3nc(-c4ccc(F)cc4)c(=O)n(C)c3n2)cc1	16.5% (inactive)	–
Clc1ccccc1-c1cncnc1NCCN1CCOCC1	–	3160 nM (active)
CN1CCN(c2ncc3nc(-c4ccccc4)c(=O)n(C4CC4)c3n2)CC1	–	3980 nM (active)
O=c1c(-c2cc(F)cc(F)c2)nc2cnc(N3CCOCC3)nc2n1Cc1ccc(F)cc1	–	3160 nM (active)
O=c1c(-c2ccc(Cl)cc2)nc2cncnc2n1Cc1ccccc1	-4.75% (inactive)	–
CN(Cc1ccco1)c1ncncc1-c1ccc2c(c1)OCO2	4.7% (inactive)	–

Compound	activation	Potency
CCNc1ncc2nc(-c3ccc(OC)cc3)c(=O)n(Cc3ccc(F)cc3)c2n1	–	1260 nM (active)
COc1cccc(Cn2c(=O)c(CCc3ccccc3)nc3cnc(N4CCNCC4)nc32)c1	8.93% (inactive)	–
CN(C)c1ncc2nc(-c3ccc(Cl)cc3)c(=O)n(C3CC3)c2n1	–	2510 nM (active)
O=c1c(-c2ccc(Cl)cc2)nc2cncnc2n1Cc1ccccc1Cl	25.2% (inactive)	–
CCNc1ncc2nc(-c3ccc(OC)cc3)c(=O)n(CCc3ccccc3)c2n1	–	501 nM (active)
c1ccc2c(Nc3ccncc3)nc(-c3ccc4c(c3)OCO4)nc2c1	-1.29% (inactive)	–
Cn1cc(-c2nc3cnc(Oc4ccccc4)nc3n(CCC#N)c2=O)c2ccccc21	–	3160 nM (active)
O=c1c(-c2cc(F)cc(F)c2)nc2cnc(N3CCOCC3)nc2n1-c1ccccc1	–	2510 nM (active)
CCNc1ncc2nc(-c3ccccc3)c(=O)n(CCc3ccccc3)c2n1	–	1580 nM (active)
Cc1ccccc1-c1nccc(-n2ccnc2)n1	-1.43% (inactive)	–
O=C(c1cc(C(F)(F)F)cc(C(F)(F)F)c1)N1CCC2(CC1)CCN(c1ncccn1)CC2	1.37% (inactive)	–
COC(=O)N1CCC2(CCN(Cc3ccccc3OC)CC2)CC1	2.91% (inactive)	–
CN(C)c1ncc2nc(-c3ccc(Cl)cc3)c(=O)n(Cc3cccs3)c2n1	–	398 nM (active)
COc1ccc(NC(=O)N2CCCC3(CCN(C(C)=O)CC3)C2)cc1	-9.1% (inactive)	–
COc1ccc(-c2nc3cnc(N4CCN(C)CC4)nc3n(CCC#N)c2=O)cc1	–	3160 nM (active)
COCCn1c(=O)c(-c2ccc(OC)cc2)nc2cnc(N3CCN(C)CC3)nc21	–	3160 nM (active)
c1cncc(CNc2cc(-c3ccoc3)ncn2)c1	0.531% (inactive)	–
Cn1cccc1C(=O)N1CCC2(CCN(Cc3ccncc3)CC2)CC1	-5.1% (inactive)	–
FC(F)(F)c1ccccc1-c1cncnc1NCCN1CCOCC1	–	2510 nM (active)
COc1ccccc1CCn1c(=O)c(-c2cccc(Cl)c2)nc2cncnc21	-1.79% (inactive)	–
